Most compounds without a hit are left out; they make up all but 9.2% or so of the library.
ELG1 genotox – genotoxicity induction in ELG1-luciferase HEK293T cells; Potency, µM (titrated, usually from 46 µM), for the others: top-dose activity change, positive = activation, most hits filed as activators; AID 504466; HEK293T ELG1-luciferase reporter, luminescence, 16 h; 330,000 tested, 1.3% active; note: % of control where 0% means no effect; nearly all actives have a fitted effect of over 60% in size
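Genotoxic stress is detected as increased luminescence from luciferase-tagged ELG1 in HEK293T cells, measured with ONE-Glo after a 16 hr treatment at 37 °C.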
NPC1 prom act – activators of NPC1 promoter; Potency, µM (highest dose often 9.22 µM), for inactives: at the top dose activation, actives largely listed as activators; Huh7 NPC1 promoter luciferase reporter, 24 h; 320,000 tested, 2.4% active; note: % of control where 0% means no effect; nearly all actives have a fitted effect of over 60% in size
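In 1536-well qHTS, Huh7 cells harboring an NPC1 promoter–luciferase construct received compound for 24 h; activation was quantified by luminescence following luciferase reagent addition.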
Rab9 promoter act – Rab9 promoter activation | Huh7 Rab9 promoter-luciferase reporter, luminescence, 24 h | Potency, µM (series often up to 9.22 µM), without a hit: at the highest dose activation, negative = inhibition, hits mostly activators | 320,000 tested, 2.8% active; note: % of control where 0% means no effect; nearly all actives have a fitted effect of over 60% in size
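Cells were plated at 1500 per well in reduced-serum medium with 10% FBS and left 2 h. Compound in DMSO was then added for 24 h at 37 °C. Reporter signal was read by luminescence after 10 min with luciferase detection reagent.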
FLuc modulator – inhibits or activates purified firefly luciferase, miR-21 counter-screen; P08659; purified FLuc, Km substrates, luminescence inhibition; Potency, µM (doses to about 57.5 µM), for inactives: top-dose activity change, negative = inhibition, usual class: inhibitors; 360,000 tested, 6.9% active;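 note: plate controls were vehicle for no effect and reference inhibitor for full effect; nearly all actives have a fitted effect of over 55% in size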
Target sequence (P08659 whole entry, looked up): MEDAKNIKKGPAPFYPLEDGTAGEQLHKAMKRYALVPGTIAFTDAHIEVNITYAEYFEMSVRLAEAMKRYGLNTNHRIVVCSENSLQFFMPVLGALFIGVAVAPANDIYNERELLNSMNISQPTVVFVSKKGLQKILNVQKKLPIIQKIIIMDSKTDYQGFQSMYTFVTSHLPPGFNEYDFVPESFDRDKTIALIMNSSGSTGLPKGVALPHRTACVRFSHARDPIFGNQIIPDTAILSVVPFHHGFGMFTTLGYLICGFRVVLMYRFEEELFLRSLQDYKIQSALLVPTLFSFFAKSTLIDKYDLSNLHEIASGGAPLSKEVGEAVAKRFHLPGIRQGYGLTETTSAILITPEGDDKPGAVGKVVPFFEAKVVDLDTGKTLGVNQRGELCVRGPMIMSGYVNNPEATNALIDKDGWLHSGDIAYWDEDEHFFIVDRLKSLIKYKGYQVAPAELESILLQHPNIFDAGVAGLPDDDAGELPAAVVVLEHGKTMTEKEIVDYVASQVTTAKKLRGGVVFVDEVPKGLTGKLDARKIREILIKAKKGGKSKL
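Purified P. pyralis luciferase (10nM final) with 10uM D-luciferin and 10uM ATP (Km levels) in 50mM Tris acetate pH 7.5, 10mM Mg acetate, 0.01% Tween-20, 0.05% BSA; qHTS 6-point titration, ~60 µM downward; luminescence read.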
ELG1 DNA repair – inhibitors of ELG1-dependent DNA repair in HEK293T cells. HEK293T ELG1-luciferase reporter, luminescence, 16 h; DNA damage induced by 5-fluorouridine. AID 504467. 330,000 tested, 2.3% active. Potency, µM (titrated, usually from 46.1 µM), for inactives: at the highest dose activity change, negative = inhibition, usual class: inhibitors; note: % is set by controls: 0 for no effect and ±100 for the full control effect; nearly all actives have a fitted effect of over 55% in size
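In this reporter screen, reduction of luminescence relative to DMSO vehicle indicated activity. Compounds and 5-fluorouridine were added together to 2,000 cells per well, incubated for 16 hr at 37 °C, then developed with ONE-Glo.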
SMN2 splice up – enhancers of SMN2 splice variant expression; HEK293 SMN2-luciferase splicing reporter, luminescence, 30-36 h; Potency, µM (highest dose often 46.1 µM), without a hit: at the highest dose activity change, positive = activation, hits mostly activators; 210,000 tested, 2.8% active; note: % of control where 0% means no effect; nearly all actives have a fitted effect of over 55% in size
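qHTS luciferase splicing reporter: luminescence rises when SMN2 exon 7 is included in transfected HEK293 cells. Compound exposure lasted 30-36 h at 37C, with 4.5 mM final sodium butyrate as control, followed by a ONE-Glo read.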
* marks the source's active call; other numbers are inactive results; ? = inconclusive; . = not tested or not shown; [ ] = dose if it differs, or a comment. Calls come from the whole dose curve; as a rule, active = well fitted curve in the direction sought with a large enough effect; inconclusive = small, poorly fitted or top-dose-only effect, or another doubt; inactive = no such curve, though single readings can be large; an effect the other way counts as inactive or inconclusive. Potency is the fitted concentration of half-maximal effect.

SMILES	ELG1 genotox	NPC1 prom act	Rab9 promoter act	FLuc modulator	ELG1 DNA repair	SMN2 splice up
COc1ccc(CNC(=O)c2ccc(C(C)C)cc2)cc1	?	3.5µM*	2.2µM*	9.5µM*	?	13µM*
O=C1/C(=C\c2ccccc2)C[C@@]2(O)[C@H]3Cc4ccc(O)c5c4[C@@]2(CCN3CC2CC2)[C@H]1O5	.	.	.	.	.	-63%
CC1=C2C(=O)[C@@H]3[C@@H](CC=C4C[C@@H](O)CC[C@@]43C)[C@H]2CC[C@@]12O[C@H]1C[C@H](C)CN[C@H]1[C@@H]2C	.	.	.	.	.	4%[9.22 µM]
Cc1ccc(-c2cc(NC(=O)c3ccccc3)on2)cc1	?	?	2.2µM*	2.4µM*	?	.
Cc1ccc(NC(=O)c2ncn(CC(=O)NCc3ccc4c(c3)OCO4)n2)cc1C	16%	.	.	.	?	.
CCNCC	.	.	.	.	.	1%
CN1C(=O)C(=Cc2ccc(N3CCCCCC3)o2)C(=O)N(C)C1=S	?	?	?	11µM*	?	20%
CN(C)C(=O)Oc1cccc(-c2cn3cc(Cl)ccc3n2)c1	12%	?	?	3µM*	?	11µM*
Cc1cc(NC(=O)CCl)on1	7%	-6%	2%	-2%	-19%	27%
Cc1ccc(S(=O)(=O)NCC2CCC(C(=O)N3CCC4(CC3)OCCO4)CC2)cc1 (stereo unspecified)	0%	14%	-2%	2%	-9%	-16%
CC1CCN(C(=O)c2ncn(C)c2C(=O)N2CCC(C)CC2)CC1	3%	.	.	.	?	.
Cc1cccc(N2CCc3c2nc2ccccc2c3N)c1	-18%	24%	7%	21µM*	?	-5%
CN(C)C(=O)Oc1ccc(-c2cn3cc(C(F)(F)F)ccc3n2)cc1	10%	?	-16%	3µM*	?	?
CCOc1ccc(N(C(C)C(=O)Nc2cc(Cl)ccc2OC)S(C)(=O)=O)cc1 (stereo unspecified)	.	.	.	6%	.	-47%
CN(C)C(=O)Oc1c(Cl)cc(Cl)c2ccccc12	2%	-2%	12%	0%	0%	2%
Cc1ccc(/C=C2/Sc3ccc(C(=O)N4CCC5(CC4)OCCO5)cc3NC2=O)cc1	-6%	-3%	-2%	15µM*	0%	.
Cc1ccnc(-n2c(C)cc(C=C3C(=O)N(C)C(=S)N(C)C3=O)c2C)c1	8%	1%	-2%	19µM*	0%	-3%
COc1ccc(OC(=O)Nc2ccccc2)cc1	?	1%	-2%	?	?	?
CC[C@@]1(C(=O)OC)N[C@H](CN(C)C(=O)c2ccc(C(C)(C)C)cc2)[C@@H]2C(=O)N(Cc3ccccc3)C(=O)[C@@H]21	-8%	.	.	.	12µM*	.
O=S(=O)(c1ccccc1C(F)(F)F)N1CCN(c2ncnc3sccc23)CC1	-9%	.	.	.	16µM*	.
c1ccc(C2CO2)cc1 (stereo unspecified)	.	.	.	.	.	7%
CCc1nnc(NC(=O)CSc2ccc(-c3ccco3)nn2)s1	10%	0%	0%	15µM*	0%	-26%
COC(=O)C1=C(c2ccccc2OCc2ccccc2)C[C@@H]2CC[C@H]1N2C(=O)NCCc1ccc(F)cc1	-8%	-3%	-4%	2%	21µM*	.
O=[As](O)(O)c1ccc2nc3cc([As](=O)(O)O)ccc3nc2c1	.	.	.	.	.	5%[9.22 µM]
CNC(=O)[C@@H]1C[C@H]1[C@@H](NP(=O)(c1ccccc1)c1ccccc1)c1ccccc1	.	.	.	.	.	13µM*
Cc1cccc(OCCCn2c(=O)oc3ccccc32)c1	?	-2%	18%	?	?	19%
C[C@H]1CCCC(=O)CCC/C=C/c2cc(O)cc(O)c2C(=O)O1	-20%	-1%	-3%	7%	21µM*	-58%
N#CCCCC[N+]12CN3CN(CN(C3)C1)C2	.	.	.	.	.	-10%[9.22 µM]

Screening data (PubChem BioAssay)
